Assay outcomes: PubChem, several laboratories
SDO1 yeast rescue – growth rescue of sdo1-depleted yeast, primary screen, S. cerevisiae, bone marrow failure model | S. cerevisiae sdo1-depleted JHY4D growth rescue, OD600 30 h; stronger effect = higher value; pdr5 snq2 efflux-pump mutant strain | AID 817, 2007 | z-score at 10 µM | 140,000 tested, 0.21% active;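 active = z-score above 3 at both the 24 hr and the 30 hr optical density reads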
MRP1 act – H69AR viability gain despite doxorubicin, primary screen, MRP-1 activator project, H69AR cells, CellTiter-Glo. viability rescue. viability increase, % at 10 µM. 140,000 tested, 0.61% active. AID 799, 2007;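 active = viability gain under doxorubicin at or above a set limit, the compound median plus 3 SD, cut at about 4.7% in these data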;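 note: MRP-1 overexpressing cells given doxorubicin 25 µM after compound pretreatment; 18-22 h compound pretreatment then 72 h with doxorubicin before readout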
CD11b adhes inh – inhibitors of CD11b/CD18 adhesion to fibrinogen, primary screen, K562 cells, luminescence; Integrin beta-2 (Homo sapiens) + Integrin alpha-M (Homo sapiens), P05107+P11215; ATPlite luminescence; Mn2+ added to activate the integrin; inhibition, % at 10 µM; 93,000 tested, 0.54% active;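 active = primary inhibition of 50% or more at 10 µM, then 40% or more on retest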
Target sequence (P05107 whole entry, looked up, other chains not shown): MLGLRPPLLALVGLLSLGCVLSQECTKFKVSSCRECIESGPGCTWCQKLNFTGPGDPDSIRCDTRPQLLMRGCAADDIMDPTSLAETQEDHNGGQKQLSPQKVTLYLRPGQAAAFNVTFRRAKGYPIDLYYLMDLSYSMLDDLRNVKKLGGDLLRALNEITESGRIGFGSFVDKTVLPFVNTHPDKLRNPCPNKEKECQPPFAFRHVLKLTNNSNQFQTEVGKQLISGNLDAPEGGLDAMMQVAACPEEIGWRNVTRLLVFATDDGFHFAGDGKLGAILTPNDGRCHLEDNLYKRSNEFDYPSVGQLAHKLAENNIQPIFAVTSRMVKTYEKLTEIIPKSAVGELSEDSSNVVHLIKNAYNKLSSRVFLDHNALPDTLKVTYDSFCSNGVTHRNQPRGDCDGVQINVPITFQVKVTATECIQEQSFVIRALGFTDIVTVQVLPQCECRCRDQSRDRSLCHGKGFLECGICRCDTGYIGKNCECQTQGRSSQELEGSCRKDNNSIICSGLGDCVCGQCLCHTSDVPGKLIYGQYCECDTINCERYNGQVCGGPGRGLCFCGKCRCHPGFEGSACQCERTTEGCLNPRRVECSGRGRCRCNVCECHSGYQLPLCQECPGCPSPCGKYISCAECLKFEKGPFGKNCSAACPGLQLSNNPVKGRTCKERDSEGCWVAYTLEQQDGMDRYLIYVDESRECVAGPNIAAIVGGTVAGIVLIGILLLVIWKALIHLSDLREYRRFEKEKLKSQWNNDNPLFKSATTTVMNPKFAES
MRP reversal – reversal of MRP1-mediated doxorubicin resistance, primary screen, H69AR cells, doxorubicin co-treatment; H69AR cells + 2 uM doxorubicin, CellTiter-Glo, 72 h; differential viability (reversal), % at 10 µM; 85,000 tested, 0.04% active; AID 602, 2007;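 active = viability drop by adding the cancer drug above about 55%, with treated viability meeting a 40% cutoff, limit read from the data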;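 note: larger differential means the compound sensitizes cells more to doxorubicin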
Phagocytosis inh – inhibitors of macrophage phagocytosis, primary screen, imaging, J774A.1 cells, IgG beads; J774A.1 macrophage IgG-bead phagocytosis; inhibition, % at 5 µM; 110,000 tested, 0.07% active;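 active = inhibition above the mean of the plate negative controls plus 5 SD, cut at about 13% in these data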;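 note: phagocytic index as fraction of beads internalized from green versus red external bead signal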
Mac1 fbg enh – enhancers of CD11b/CD18 adhesion to fibrinogen, primary screen, K562 cells, luminescence. Integrin beta-2 (Homo sapiens) + Integrin alpha-M (Homo sapiens), P05107+P11215. ATPlite luminescence. activation, % at 10 µM. 93,000 tested, 0.07% active;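 active = 10 µM primary screen giving 50% or more activity, confirmed by 40% or more on retest at that dose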
sdo1 rescue conf – SDO1-depleted yeast growth rescue, concentration-response, diseases of bone marrow failure, JHY4D, OD600; 440 tested, 44% active; S. cerevisiae JHY4D (SDO1-depleted) growth rescue, 30 h; stronger effect = higher value; efflux-deficient strain, SNQ2 and PDR5 mutated; OD recovery (concentration not given with the values); shares compounds with SDO1 yeast rescue; AID 949, 2007;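 active = yeast growth recovered at 30 hours, either rising with dose fitted slope above 0.001 or with average optical density gain above 0.07, some results past the limit were not filed as active; inactive = growth falling with dose or no effect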
Numbers stand for hits; . = inactive; / = not tested or not shown. This is a sample that favours compounds with a hit; in the whole collection about 1.3% have one here.

SMILES	SDO1 yeast rescue	MRP1 act	CD11b adhes inh	MRP reversal	Phagocytosis inh	Mac1 fbg enh	others
CCN(c1ccccc1)S(=O)(=O)c1ccc(F)cc1C	.	.	.	.	/	.
NC(=S)N/N=C/C=C/c1ccccc1	.	.	/	/	.	/
COc1ccc2c(Cl)c(C(=O)NN)sc2c1	.	.	.	/	.	.
CCc1ccc(NC(=O)C(C)OC(=O)c2cccc(S(=O)(=O)N3CCc4ccccc4C3)c2)cc1 (configuration not stated)	.	.	.	/	.	.
Cc1nc2cc(-c3ccsc3-n3c(C)ccc3C)[nH]n2c(=O)c1Cl	.	6.0	.	.	/	.
O=C(COC(=O)C1Cc2ccccc2CN1C(=O)c1ccccc1)Nc1ccc(SC(F)F)cc1 (configuration not stated)	.	.	.	/	.	.
CC(=O)N1CCC(=NNc2ccc(S(=O)(=O)N3CCOCC3)cc2[N+](=O)[O-])CC1	12	.	/	/	.	/	sdo1 rescue conf=.
CCn1c(C)c(C)c2cc(C(=O)Nc3cccc(Cl)c3)ccc21	.	6.5	/	/	/	/
O=C(c1ccc(CSc2nc3ccncc3[nH]2)cc1)N1CCN(c2cccc(Cl)c2)CC1	.	.	/	/	/	/
COc1ccccc1NC(=O)C1CCCN(S(=O)(=O)c2cnc[nH]2)C1 (configuration not stated)	.	.	.	.	.	.	sdo1 rescue conf=.
CCOc1ccc(C(=O)Nc2ccccc2N2CCCC2)cc1	.	.	/	.	/	/
Cc1oc2ccc(NS(=O)(=O)c3cccc4cccnc34)cc2c1C(=O)OC(C)C	.	.	/	/	.	/
O=C(COc1ccc(Cl)cc1)NCc1nnc(SCC(=O)N2CCCCC2)o1	.	.	.	.	.	.
COc1ccc(C(=O)Nc2ccc(C)cn2)c(OC)c1	.	.	75.6	.	.	.
CCCn1nc([N+](=O)[O-])c(C(C#N)c2nc3ccccc3o2)c(Cl)c1=O (configuration not stated)	.	.	98.7	/	.	.
CC1CC(C)CN(S(=O)(=O)c2ccc(C(=O)Nc3nnc(-c4cccs4)o3)cc2)C1 (configuration not stated)	.	.	.	.	.	.
O=C(CN1C(=O)/C(=C/c2ccccc2)SC1=S)Nc1ncc(Cc2ccccc2)s1	.	5.3	.	/	.	.
O=C(CCSCCc1ccncc1)NCCCN1CCOCC1	.	.	.	.	.	.	sdo1 rescue conf=0.1
Cc1nn(-c2ccccc2)c(C)c1C(=O)OCC(=O)c1c(N)n(CC(C)C)c(=O)n(C)c1=O	.	.	64.9	.	.	.
Cc1cc(O)c(-c2cc(C(=O)Nc3ccc(S(=O)(=O)N4CCOCC4)cc3)[nH]n2)cc1C	.	.	.	.	.	.	sdo1 rescue conf=0.091
CCN(CC)CCN(Cc1cc2cc(C)cc(C)c2[nH]c1=O)C(=S)NCc1ccco1	.	23	/	/	.	/
COc1ccc(C(C)NC(=O)C2C(=O)NC3(C)CC2c2ccccc2O3)cc1 (configuration not stated)	.	.	.	.	.	.
CCCN(CC(=O)Nc1ccc(Cl)cc1Cl)C(=O)/C=C/c1ccco1	.	.	.	/	.	.
CCc1nccn1C(=O)c1cnn2c(C(F)F)cc(-c3ccc(C)cc3)nc12	.	6.0	.	/	.	.
COCCOC(=O)C1=C(C)N(Cc2ccccc2)C(=O)NC1c1ccc(OC)cc1 (configuration not stated)	.	.	.	/	.	.
SMILES	SDO1 yeast rescue	MRP1 act	CD11b adhes inh	MRP reversal	Phagocytosis inh	Mac1 fbg enh	others
COc1ccccc1C(=O)NNC(=S)NC(=O)c1ccco1	.	.	.	/	.	.
O=C(O)CCCC(=O)Nc1cccc2cccnc12	.	.	.	/	.	.
N#CC1=C(N)NC(SCC(=O)c2ccc(Cl)cc2)=C(C#N)C12CCCC2	.	.	64.0	.	/	.
CCOC(=O)C1CCCN(C(=O)Cc2ccc(C)cc2)C1 (configuration not stated)	.	.	.	.	.	.	sdo1 rescue conf=.
CN(N=Nc1ccc([N+](=O)[O-])cc1)c1ccccc1	.	.	/	/	.	/
CC(SC1=NCCS1)C(=O)Nc1nnc(-c2ccc(F)cc2)s1 (configuration not stated)	.	.	.	.	.	.
